Screening data deposited in PubChem BioAssay by National Center for Advancing Translational Sciences (NCATS).
Only some compounds are listed: those with a hit (about 2.1% of all), similar ones and a draw of the others.
aSyn yeast inh: qHTS of alpha-syn Inhibitors. Potency, µM (series often up to 46.1 µM), hits mostly activators. Yeast expressing alpha-synuclein, growth rescue, BacTiter-Glo, 24 h. actives 0.14% (n = 370,000); further: nearly all actives have a fitted effect of over 65% in size
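Readout is rescue of growth in alpha-synuclein-expressing yeast, so inhibitors of toxicity appear as activators. Growth after 24 hr at 30 deg C in galactose medium is quantified by luminescence.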
TDP-43 yeast inh: qHTS of TDP-43 Inhibitors. actives 1.8% (n = 410,000). AID 652104, 2013. TDP-43 expressing yeast growth rescue, BacTiter-Glo, 24 h. Potency, µM (titrated, usually from 46.1 µM), hits mostly activators; further: nearly all actives have a fitted effect of over 50% in size
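Yeast cells expressing TDP-43 under galactose induction are exposed to compounds for 24 hr at 30 deg C. BacTiter-Glo luminescence measures growth, so protective compounds score as activators.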
FUS suppressor: qHTS for Suppressors of FUS Proteinopathy: Primary screen using FUS-linked yeast assay | S. cerevisiae FUS-expressing, growth rescue, OD600, 24 h | Potency, µM (doses to about 76.6 µM), actives largely listed as activators | actives 0.24% (n = 390,000) | AID 1347120, 2019; further: nearly all actives have a fitted effect of over 55% in size
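Yeast expressing FUS under galactose induction, OD 0.005 in 2% galactose medium; compounds in a dilution series, 24 h at 30C. Growth rescue by absorbance at 600 nm; CP55940 positive control, DMSO negative.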
Abeta yeast res: qHTS for compounds that reverse cellular toxicity of Amyloid beta (A-beta) peptide in yeast: Primary Screen. yeast expressing A-beta42, growth rescue, OD600, 48 h; response scale: 0% DMSO, 100% iron-clioquinol control. Potency, µM (highest dose often 46.1 µM), hits mostly activators. AID 1347071, 2019. actives 0.063% (n = 410,000); further: nearly all actives have a fitted effect of over 55% in size
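Yeast A-beta toxicity model in growth medium with pinned compounds, 48 h at 30 C; growth read as absorbance at 600 nm. Normalized to FeCl3/clioquinol equimolar mix (positive) and DMSO (negative).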
Numbers stand for hits; 0 = inactive; ? = inconclusive; - = no result given; [ ] = dose if it differs, or a comment. The call rests on the fitted dose curve; in most records, active means well fitted curve in the direction sought with a large enough effect; inconclusive means small, poorly fitted or top-dose-only effect, or another doubt; inactive means no such curve, though single readings can be large; an effect the other way counts as inactive or inconclusive.

SMILES	aSyn yeast inh	TDP-43 yeast inh	FUS suppressor	Abeta yeast res
O=C(COc1ccccc1C(=O)Nc1ccccc1)Nc1cccc(Br)c1	0	-	-	-
CC(=O)Nc1ccc(/C=C2\CCc3ccccc3C2=O)cc1	0	35.5µM	0	0
Cc1nc(N2CCCC2)ncc1C(=O)NCc1cccc(Cl)c1	-	14µM	0	0
Cc1ccc2c(c1)N(CC(=O)c1cccc(Cl)c1)C(=O)C(C)O2 (stereo not drawn)	0	0	-	0
COc1ccccc1OCCCCn1c(C2CC(=O)N(c3ccccc3Cl)C2)nc2ccccc21 (stereo not drawn)	-	0	0	0
Cc1cc(N2CCCCC2)n2ncc(-c3ccc(Cl)cc3)c2n1	0	14.1µM	11.2µM	0
CC(C)N(Cc1ccccc1)S(=O)(=O)c1ccc(N2CCCCS2(=O)=O)cc1	-	0[9.22 µM]	0	0
COc1ccc(/C(N)=N/OC(=O)CC2CCCCC2)cc1	0	3.16µM	0	0
Cc1cc2oc(C(=O)Nc3ccc(S(=O)(=O)N4CCCCCC4)cc3)cc(=O)c2cc1C	-	0	0	0
CC1(C(=O)c2ccccc2)C2c3c(ccc4ccccc34)OC(=O)C21C(=O)N1CCOCC1 (stereo not drawn)	0	18µM	0	?
O=c1onc(-c2ccc(Cl)cc2)n1Cc1ccc(F)cc1	0	18µM	-	0
Cc1ccc(-c2cc(-c3nnc4sc(Cc5cccs5)nn34)[nH]n2)cc1	-	-	0	-
Cc1cc2nc(C(C)(C)C)c(Cc3ccsc3)n2c(C)c1Br	0	12.6µM	0	?
Nc1nc(Nc2ccccc2)nc(NCc2ccco2)c1[N+](=O)[O-]	0	20µM	0	0
Cc1cccc(NC(=S)NNC(=O)c2ccc3c(c2)OCO3)c1	0	0	-	0
CC(=O)N1CCc2cc(Br)cc(S(=O)(=O)CCC(=O)N3CCN(c4ccc(F)cc4)CC3)c21	-	0	0	0
CN1CCc2nc3sc(C(=O)Nc4ccccc4OC(F)(F)F)c(N)c3cc2C1	-	18µM	?	0
CN(C)S(=O)(=O)c1cccc(C(=O)N/N=C\c2ccc(-c3ccccn3)cc2)c1	-	-	0	-
COc1cc(OC)c(OC)cc1/C=C/c1nc2cc3ccccc3cc2c(=O)n1-c1ccc(F)cc1F	-	0	0	0
COc1ccc2nc(-c3ccccc3)[nH]c2c1	0	0	0	0
Cc1ccc(C)c(N2CCN(S(=O)(=O)c3cc(C(=O)Nc4ccccc4C(F)(F)F)ccc3F)CC2)c1	-	?	0	4µM
CC(=O)Nc1cccc(Oc2nc(NC(C)C)nc3cc(-c4ccccc4)sc23)c1	0	25µM	?	0
O=C(Nc1ccc(Cl)c(Cl)c1)N1CCC(c2ccccc2)C1 (stereo not drawn)	-	35µM	0	0
O=C(Nc1ccc2c(c1)OCO2)c1cc(C2CCCCN2C(=O)c2ccc3ccccc3c2)on1 (stereo not drawn)	0	0	35.5µM	0
Cc1ccc(CN2C(=O)c3ccccc3CC2(C)C(=O)NC2CCCCC2)cc1 (stereo not drawn)	-	0	0	0
SMILES	aSyn yeast inh	TDP-43 yeast inh	FUS suppressor	Abeta yeast res
NS(=O)(=O)c1cc(Br)c2c(c1)S(=O)(=O)NCN2	0	0	0	0
CCC(CC)C(=O)N1CCc2cc(OC)c(OC)cc2C1COc1ccc(C(=O)OC)cc1 (stereo not drawn)	0	28.2µM	?	0
O=C(Cc1cccs1)NNC(=S)NCc1ccc(Cl)cc1	0	0	0	0
O=C(C(=O)N1CCN(C(=O)c2ccco2)CC1)c1ccccc1	0	0	0	0
CCCCS(=O)(=O)c1nc(-c2ccc(Br)cc2)cc(-c2ccccc2)c1C#N	-	?	0	0
O=C(NCCc1ccccc1)c1ccc(Cl)cc1[N+](=O)[O-]	0	11µM	0	0
CCc1ccc(OCCCCn2c(CCNC(=O)C3CCCCC3)nc3ccccc32)cc1	0	-	-	-
CCCCCCCCN1C(=O)N2Cc3cc(F)ccc3C2CS1(=O)=O (stereo not drawn)	-	-	0	-
C[C@H](CO)N1C[C@H](C)[C@@H](CN(C)Cc2ccc(-c3ccccc3)cc2)Oc2c(NS(=O)(=O)c3ccccc3)cccc2C1=O	0	0	22µM	0
CC(=O)n1nc(-c2ccccc2)cc1-c1ccccc1	0	12.6µM	0	0
CCOc1nc(Nc2ccc(OC)c(Cl)c2)nc(OCC)n1	0	14µM	0	0
COc1cc(N(C)C)c(OC)cc1C=C1C=CC=C1	0	-	-	-
COC(=O)c1ccc(OCC2c3cc(OC)c(OC)cc3CCN2C(=O)Cc2ccccc2)cc1 (stereo not drawn)	0	20µM	?	0
CCOc1ccccc1NC(=O)c1c(NC(=O)Cc2ccc(OC)cc2)sc2c1CCC2	-	0	?	0
Cn1cnc([N+](=O)[O-])c1S(=O)(=O)Oc1cccc2ccccc12	0	?	0	0
CC(=O)c1sc(Nc2ccccc2)nc1C	0	0	0	0
N/C(=N\OC(=O)CCC1CCCC1)c1ccc(Br)cc1	0	6.31µM	-	0
S=C(N/N=C/c1ccc(Cl)cc1)N1CCOCC1	0	?	-	?
Cc1cc(C)c(NC(=O)CCCN2C(=O)COc3ccc(C)cc32)c(C)c1	-	0	0	0
O=C(O)CN1C(=O)/C(=C\C(Br)=C\c2ccccc2)SC1=S	0	12.6µM	0	0
Cc1cc(N2CCCCC2)nc2ccc(NC(=O)/C=C/c3ccc(OCCC(C)C)cc3)cc12	-	?	0	0
O=[N+]([O-])c1cc(Cl)ccc1Nc1nc(Nc2ccc(Cl)cc2[N+](=O)[O-])nc(N2CCOCC2)n1	0	-	-	-
CNc1oc(-c2ccc(Cl)cc2)nc1P(=O)(c1ccccc1)c1ccccc1	0	18µM	?	0
COc1ccc(-c2csc(C(NC(C)=O)c3cccc(F)c3)n2)cn1 (stereo not drawn)	0	0	0	0
COc1ccc(C)cc1NC(=O)CN1c2ccccc2S(=O)(=O)c2ccccc21	-	0	0	0
O=C(COC(=O)c1c2ccccc2cc2ccccc12)NCC(F)(F)F	0	15.8µM	-	0
CCc1ccc(-n2nc3ccc(NC(=O)c4cc5ccccc5o4)cc3n2)cc1	-	0	0	0
CCCCCCCNC1=CC(=O)CC(c2ccccc2)C1 (stereo not drawn)	0	20µM	0	0
Cc1ccnc(Nc2nc(-c3ccc(O)cc3O)cs2)c1	0	16µM	0	0
